Active and inactive are the calls of the source. How the calls were made is not given here.
Assay: Vero 76 cell cytotoxicity, dose response, cytotoxicity control for VEEV inhibitor project, set 9 (AID 651930)
Details: Vero 76 cytotoxicity; series mostly up to 25 µM

SMILES	outcome
COc1ccc(-n2c(CN3CCNCC3)nc3ccc([N+](=O)[O-])cc3c2=O)cc1	inactive
O=c1c2cc([N+](=O)[O-])ccc2nc(CN2CCNCC2)n1-c1ccsc1	inactive
CCN1CCN(Cc2nc3ncc([N+](=O)[O-])cc3c(=O)n2-c2ccccc2)CC1	inactive
CCN1CCN(Cc2nc3ccc(-c4nn[nH]n4)cc3c(=O)n2-c2ccccc2)CC1	inactive
COc1ccc(Nc2nc(=O)c3cccnc3s2)cc1	inactive

Reference: PubChem BioAssay AID651930 (Southern Research Specialized Biocontainment Screening …, 2012)
